# In PubChem BioAssay AID1159580 (chemical genetic matrix, 2015):
# Several values for one entry are separate records, joined by “and”; a condition that tells them apart may be missing. Equal values may be shown once. Screen size: about 5,500 compounds; about 2,000 (36%) were called active. About 18% were inconclusive and are not listed. No stated cut-off is given here; in the data, active means normalized growth mostly below about 0.91 (no sharp cut-off); inconclusive means no clear call, values can overlap the other calls; inactive means mostly above about 0.92. The list shows a part of the results.
# Experiment: chemical genetic growth profiling, strain panel (AID 1159580);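 further: tested at 20 µM; growth read once vehicle control cultures reached saturation at 30 °C; 1 = growth at the plate median or of vehicle wells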
# Conditions: S. cerevisiae deletion strains, growth OD
smiles,measurement,setting,value
CC(C(=O)O)c1ccc2c(c1)[nH]c1ccc(Cl)cc12 (configuration not stated),normalized growth,"locus YAL013W, strain DEP1, stronger effect = lower value",1.02 (inactive)
same,normalized growth,"locus YAL021C, strain ccr4, stronger effect = lower value",0.949 (inactive)
same,normalized growth,"locus YAL026C, strain drs2, stronger effect = lower value",0.953 (inactive)
same,normalized growth,"locus YAL030W, strain snc1, stronger effect = lower value",0.979 (inactive)
same,normalized growth,"locus YBL061C, strain skt5, stronger effect = lower value",0.955 (inactive)
same,normalized growth,"locus YBR009C, strain hhf1, stronger effect = lower value",0.979 (inactive)
same,normalized growth,"locus YBR021W, strain FUR4, stronger effect = lower value",1 (inactive)
same,normalized growth,"locus YBR023C, strain chs3, stronger effect = lower value",0.973 (inactive)
same,normalized growth,"locus YBR171W, strain sec66, stronger effect = lower value",0.981 (inactive)
same,normalized growth,"locus YBR229C, strain ROT2, stronger effect = lower value",1.01 (inactive)
same,normalized growth,"locus YBR231C, strain swc5, stronger effect = lower value",0.981 (inactive)
same,normalized growth,"locus YBR279W, strain paf1, stronger effect = lower value",0.957 (inactive)
same,normalized growth,"locus YCL011C, strain gbp2, stronger effect = lower value",1 (inactive)
same,normalized growth,"locus YCL016C, strain dcc1, stronger effect = lower value",0.951 (inactive)
same,normalized growth,"locus YCL029C, strain bik1, stronger effect = lower value",0.982 (inactive)
same,normalized growth,"locus YCL061C, strain MRC1, stronger effect = lower value",0.978 (inactive)
same,normalized growth,"locus YCL069W, strain vba3, stronger effect = lower value",1.01 (inactive)
same,normalized growth,"locus YCR088W, strain abp1, stronger effect = lower value",0.973 (inactive)
same,normalized growth,"locus YDL005C, strain med2, stronger effect = lower value",0.975 (inactive)
same,normalized growth,"locus YDL035C, strain GPR1, stronger effect = lower value",1 (inactive)
same,normalized growth,"locus YDL040C, strain nat1, stronger effect = lower value",0.978 (inactive)
same,normalized growth,"locus YDL074C, strain BRE1, stronger effect = lower value",1.03 (inactive)
same,normalized growth,"locus YDL101C, strain DUN1, stronger effect = lower value",1.02 (inactive)
same,normalized growth,"locus YDL134C, strain PPH21, stronger effect = lower value",1.01 (inactive)
same,normalized growth,"locus YDL185W, strain tfp1, stronger effect = lower value",0.948 (inactive)
same,normalized growth,"locus YDL192W, strain arf1, stronger effect = lower value",0.954 (inactive)
same,normalized growth,"locus YDR001C, strain nth1, stronger effect = lower value",0.996 (inactive)
same,normalized growth,"locus YDR069C, strain doa4, stronger effect = lower value",0.984 (inactive)
same,normalized growth,"locus YDR101C, strain arx1, stronger effect = lower value",0.972 (inactive)
same,normalized growth,"locus YDR137W, strain rgp1, stronger effect = lower value",0.945 (inactive)
same,normalized growth,"locus YDR150W, strain NUM1, stronger effect = lower value",1.02 (inactive)
same,normalized growth,"locus YDR159W, strain sac3, stronger effect = lower value",0.895 (inactive)
same,normalized growth,"locus YDR162C, strain NBP2, stronger effect = lower value",1.02 (inactive)
same,normalized growth,"locus YDR195W, strain ref2",1.01 (inactive)
same,normalized growth,"locus YDR297W, strain sur2, stronger effect = lower value",0.983 (inactive)
same,normalized growth,"locus YDR318W, strain mcm21, stronger effect = lower value",0.972 (inactive)
same,normalized growth,"locus YDR334W, strain swr1, stronger effect = lower value",0.994 (inactive)
same,normalized growth,"locus YDR335W, strain msn5, stronger effect = lower value",0.984 (inactive)
same,normalized growth,"locus YDR388W, stronger effect = lower value",0.978 (inactive)
same,normalized growth,"locus YDR392W, strain spt3, stronger effect = lower value",0.832 (inactive)
same,normalized growth,"locus YDR502C, strain sam2, stronger effect = lower value",0.999 (inactive)
same,normalized growth,"locus YEL003W, strain gim4, stronger effect = lower value",0.996 (inactive)
same,normalized growth,"locus YEL037C, strain rad23, stronger effect = lower value",0.99 (inactive)
same,normalized growth,"locus YEL061C, strain CIN8 (second series), stronger effect = lower value",0.975 (inactive)
same,normalized growth,"locus YEL061C, strain CIN8, stronger effect = lower value",1 (inactive)
same,normalized growth,"locus YER015W, strain faa2, stronger effect = lower value",1 (inactive)
same,normalized growth,"locus YER016W, strain bim1, stronger effect = lower value",0.978 (inactive)
same,normalized growth,"locus YER110C, stronger effect = lower value",0.971 (inactive)
same,normalized growth,"locus YER111C, strain swi4, stronger effect = lower value",0.99 (inactive)
same,normalized growth,"locus YER155C, strain BEM2 (second series), stronger effect = lower value",0.952 (inactive)
same,normalized growth,"locus YER155C, strain BEM2, stronger effect = lower value",0.997 (inactive)
same,normalized growth,"locus YER167W, strain BCK2, stronger effect = lower value",1 (inactive)
same,normalized growth,"locus YFR010W, strain ubp6, stronger effect = lower value",0.999 (inactive)
same,normalized growth,"locus YGL078C, strain dbp3, stronger effect = lower value",0.988 (inactive)
same,normalized growth,"locus YGL086W, strain mad1, stronger effect = lower value",0.983 (inactive)
same,normalized growth,"locus YGL167C, strain pmr1, stronger effect = lower value",1 (inactive)
same,normalized growth,"locus YGL173C, strain kem1, stronger effect = lower value",0.961 (inactive)
same,normalized growth,"locus YGL227W, strain vid30, stronger effect = lower value",1 (inactive)
same,normalized growth,"locus YGL240W, strain doc1, stronger effect = lower value",0.92 (inactive)
same,normalized growth,"locus YGL248W, strain PDE1, stronger effect = lower value",1.01 (inactive)
same,normalized growth,"locus YGL253W, strain hxk2, stronger effect = lower value",0.968 (inactive)
same,normalized growth,"locus YGR078C, strain PAC10, stronger effect = lower value",1.02 (inactive)
same,normalized growth,"locus YGR135W, strain pre9, stronger effect = lower value",0.995 (inactive)
same,normalized growth,"locus YGR229C, strain SMI1, stronger effect = lower value",1.04 (inactive)
same,normalized growth,"locus YGR252W, strain gcn5, stronger effect = lower value",0.885 (inactive)
same,normalized growth,"locus YHR013C, strain ard1, stronger effect = lower value",0.96 (inactive)
same,normalized growth,"locus YHR027C, strain rpn1, stronger effect = lower value",0.991 (inactive)
same,normalized growth,"locus YHR030C, strain SLT2, stronger effect = lower value",1 (inactive) and 0.303 (active)
same,normalized growth,"locus YHR079C, strain IRE1 (second series), stronger effect = lower value",0.976 (inactive)
same,normalized growth,"locus YHR079C, strain IRE1, stronger effect = lower value",0.369 (active)
same,normalized growth,"locus YHR094C, strain hxt1, stronger effect = lower value",0.987 (inactive)
same,normalized growth,"locus YHR129C, strain ARP1, stronger effect = lower value",1 (inactive)
same,normalized growth,"locus YHR142W, strain chs7, stronger effect = lower value",0.971 (inactive)
same,normalized growth,"locus YHR200W, strain rpn10, stronger effect = lower value",0.98 (inactive)
same,normalized growth,"locus YIL066C, strain RNR3, stronger effect = lower value",0.994 (inactive)
same,normalized growth,"locus YIL073C, strain SPO22, stronger effect = lower value",0.971 (inactive)
same,normalized growth,"locus YIL125W, strain kgd1, stronger effect = lower value",0.929 (active)
same,normalized growth,"locus YIR030C, strain dcg1, stronger effect = lower value",0.992 (inactive)
same,normalized growth,"locus YJL092W, strain hpr5, stronger effect = lower value",0.982 (inactive)
same,normalized growth,"locus YJL095W, strain BCK1 (second series), stronger effect = lower value",0.988 (inactive)
same,normalized growth,"locus YJL095W, strain BCK1, stronger effect = lower value",1 (inactive) and 0.272 (active)
same,normalized growth,"locus YJL115W, strain asf1, stronger effect = lower value",0.985 (inactive)
same,normalized growth,"locus YJL129C, strain trk1, stronger effect = lower value",0.912 (inactive)
same,normalized growth,"locus YJL134W, strain LCB3, stronger effect = lower value",1.01 (inactive)
same,normalized growth,"locus YJL154C, strain vps35, stronger effect = lower value",0.99 (inactive)
same,normalized growth,"locus YJL164C, strain tpk1, stronger effect = lower value",0.982 (inactive)
same,normalized growth,"locus YJL166W, strain qcr8, stronger effect = lower value",1 (inactive)
same,normalized growth,"locus YJL168C, strain set2, stronger effect = lower value",0.983 (inactive)
same,normalized growth,"locus YJL187C, strain SWE1 (second series), stronger effect = lower value",1.01 (inactive)
same,normalized growth,"locus YJL187C, strain SWE1, stronger effect = lower value",0.97 (inactive)
same,normalized growth,"locus YJR043C, strain POL32, stronger effect = lower value",1.01 (inactive)
same,normalized growth,"locus YJR066W, strain TOR1, stronger effect = lower value",0.492 (active)
